Laboratory results published in PubChem BioAssay (NCATS).
Inconclusive results are not listed. Entries that show only a call come without a potency. Activity calls are given as the source filed them. The call rests on the fitted dose curve; in most records, active means well fitted curve in the direction sought with a large enough effect; inconclusive means small, poorly fitted or top-dose-only effect, or another doubt; inactive means no such curve, though single readings can be large; an effect the other way counts as inactive or inconclusive.

Legend:
[1] = biological target: Glutathione peroxidase 1 (Homo sapiens) (UniProt P07203); experiment: Primary qHTS Assay for Inhibitors of Recombinant Selenoprotein Glutathione Peroxidase 1 (GPX1) (AID 1845191); settings: recombinant GPX1, GR-coupled NADPH fluorescence, 15 min; series mostly up to 48.8 µM; further: nearly all actives have a fitted effect of over 65% in size
How it was run: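 NADPH consumption tracked by fluorescence at 340/450 nm between t=0 and t=15 min, room temperature. Final mix: 10 nM GPX1, 100 nM glutathione reductase, 1 mM GSH, 0.5 mM NADPH, 0.5 mM cumene hydroperoxide, 0.01% BSA; 30 min compound–enzyme preincubation.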

[2] = biological target: Phospholipid hydroperoxide glutathione peroxidase GPX4 (Homo sapiens) (UniProt P36969); experiment: Primary qHTS Assay for Inhibitors of Recombinant Selenoprotein Glutathione Peroxidase 4 (GPX4) (AID 1845192); settings: recombinant GPX4, GR-coupled NADPH fluorescence, 15 min; series mostly up to 50 µM; further: nearly all actives have a fitted effect of over 65% in size
How it was run: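 NADPH consumption followed by fluorescence at 340/450 nm, t=0 and after 15 min at room temperature. Reaction started with cumene hydroperoxide (0.5 mM final) after 30 min compound–GPX4 preincubation; final 200 nM GPX4, 100 nM GR, 1 mM GSH, 0.5 mM NADPH.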

[3] = Quantitative High-Throughput drug screen in 47 multiple myeloma cell lines against the NCATS MIPE library collection: FR4_PLB cell viability assay (AID 1918924; further: nearly all actives have a fitted effect of over 35% in size; further: potency means the concentration at half of the fitted maximal effect); settings: FR4_PLB myeloma cells viability, CellTiter-Glo ATP, 48 h; series mostly up to 45.8 µM
How it was run: (§1)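 Approved and investigational drugs from MIPE 4.0 were added by pin tool to 500 cells per well. After 48 hours at 37C, ATP-based CellTiter-Glo luminescence indicated remaining viability.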

[4] = Quantitative High-Throughput drug screen in 47 multiple myeloma cell lines against the NCATS MIPE library collection: Delta47_JCRB cell viability assay (AID 1918925; further: nearly all actives have a fitted effect of over 45% in size; further: potency means the concentration at half of the fitted maximal effect); settings: Delta47 myeloma viability, CellTiter-Glo ATP, 48 h; series mostly up to 45.8 µM
How it was run: as §1

[5] = Quantitative High-Throughput drug screen in 47 multiple myeloma cell lines against the NCATS MIPE library collection: EJM_DSMZ cell viability assay (AID 1918926; further: nearly all actives have a fitted effect of over 30% in size; further: potency means the concentration at half of the fitted maximal effect); settings: EJM myeloma cell viability, CellTiter-Glo ATP, 48 h; series mostly up to 45.8 µM
How it was run: as §1

[6] = Quantitative High-Throughput drug screen in 47 multiple myeloma cell lines against the NCATS MIPE library collection: AMO1_DSMZ cell viability assay (AID 1918927; further: nearly all actives have a fitted effect of over 30% in size; further: potency means the concentration at half of the fitted maximal effect); settings: AMO1 myeloma cells viability, CellTiter-Glo ATP luminescence, 48 h; series mostly up to 45.8 µM
How it was run: as §1

[7] = biological target: Luciferin 4-monooxygenase (Photinus pyralis) (UniProt P08659); experiment: Primary firefly luciferase (FLuc) qHTS assay for identification of artifact compounds. (AID 1845220); settings: purified firefly luciferase, luminescence, 5 min; series mostly up to 54.1 µM; further: nearly all actives have a fitted effect of over 60% in size
How it was run: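 FLuc 10 nM; luciferin 10 uM; ATP 10 uM; Tris-acetate pH 7.6, Mg-acetate 10 mM; 15 min RT preincubation; 5 min reaction; luminescence.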

[8] = tested on: Nanoluciferase (engineered Oplophorus gracilirostris luciferase); experiment: Primary Nanoluciferase (NLuc) qHTS assay for identification of artifact compounds. (AID 1845222); settings: NLuc-conditioned medium, Nano-Glo luminescence, 5 min; series mostly up to 54.1 µM;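 further: NLuc secreted into diluted conditioned medium of S16 cells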
How it was run: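 NLuc from S16 cell medium (1:55) plus test compounds, 15 min, room temperature. Luminescence after Nano-Glo (1:100) addition, 5 min.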

[9] = Primary redox qHTS assay for identification of artifact compounds. (AID 1845223); settings: Amplex Red/HRP redox cycling with DTT, fluorescence; series mostly up to 53.8 µM
How it was run: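 Redox-cycling detection via DTT (250 uM final) oxidation coupled to Amplex Red (25 uM)/HRP (250 mU/mL) in HBSS. 15 min preincubation plus 30 min after DTT, room temperature. Ex/Em 525/598 nm; 4-parameter Hill fit against DMSO and 10 uM DA3003.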

Phospholipid hydroperoxide glutathione peroxidase GPX4 (Homo sapiens), sequence (P36969 whole entry, looked up): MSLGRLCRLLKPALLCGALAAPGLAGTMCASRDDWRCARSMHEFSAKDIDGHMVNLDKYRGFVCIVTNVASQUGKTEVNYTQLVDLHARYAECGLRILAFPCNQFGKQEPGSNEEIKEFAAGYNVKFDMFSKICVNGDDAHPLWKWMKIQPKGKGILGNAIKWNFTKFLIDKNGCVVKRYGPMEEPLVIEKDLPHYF
Glutathione peroxidase 1 (Homo sapiens), sequence (P07203 whole entry, looked up): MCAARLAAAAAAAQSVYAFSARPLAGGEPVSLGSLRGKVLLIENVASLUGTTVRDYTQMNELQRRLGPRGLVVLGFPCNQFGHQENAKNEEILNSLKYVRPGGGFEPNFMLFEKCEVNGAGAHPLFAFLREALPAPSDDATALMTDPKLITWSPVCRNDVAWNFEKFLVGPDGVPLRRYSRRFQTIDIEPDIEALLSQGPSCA

Row | SMILES | Potency [1] | Potency [2] | Potency [3] | Potency [4] | Potency [5] | Potency [6] | Potency [7] | Potency [8] | outcome [9]
1 | O=C(Nc1cc(Cl)cc2c1[nH]c1cnccc12)c1cccnc1 | inactive | inactive | 1.87 µM (active) | 4.18 µM (active) | 10.5 µM (active) | inactive | – | – | –
2 | O=C(CCCCCCC(=O)Nc1ccccc1)NO | inactive | inactive | 2.35 µM (active) | 1.32 µM (active) | 7.43 µM (active) | 1.05 µM (active) | inactive | inactive | inactive
3 | CC(C)(C)C(=O)Oc1ccc2c(c1)nc(NC(=O)c1cccc([N+](=O)[O-])c1)n2CCCO | inactive | inactive | – | inactive | 13.2 µM (active) | inactive | – | – | –
4 | O=c1cc(N2CCOCC2)oc2c(-c3cccc4c3sc3ccccc34)cccc12 | inactive | inactive | 20.9 µM (active) | 3.32 µM (active) | – | 5.26 µM (active) | – | – | –
5 | COc1cccc2c1CCCC2CCCN1CCN(C2CCCCC2)CC1 (centres undefined) | inactive | inactive | 23.5 µM (active) | 16.6 µM (active) | – | 23.5 µM (active) | – | – | –
6 | CC(C(=O)O)c1ccc(-c2ccccc2)c(F)c1 (centres undefined) | inactive | inactive | inactive | – | 13.2 µM (active) | – | – | – | –
7 | CCOC(CN1C(=O)[C@](CC(=O)Nc2ccc(C)cc2)(NC(=O)Nc2ccc(C)cc2)c2ccccc21)OCC | inactive | inactive | – | – | inactive | – | – | – | –
8 | CC(C)C[C@H](CC(=O)O)C(=O)N[C@@H](Cc1c[nH]c2ccccc12)C(=O)N[C@@H](C)c1ccccc1 | inactive | inactive | – | – | inactive | inactive | – | – | –
9 | O=C(NCc1ccncc1)C12C[C@H]3C[C@@H](C1)CC(c1ccc(Cl)cc1)(C3)C2 | inactive | inactive | – | 16.6 µM (active) | – | 9.35 µM (active) | – | – | –
10 | Clc1ccc(C(c2ccc(Cl)cc2)n2cc[n+](CC(OCc3ccc(Cl)cc3Cl)c3ccc(Cl)cc3Cl)c2)cc1 (centres undefined) | inactive | inactive | – | 8.33 µM (active) | 16.6 µM (active) | 16.6 µM (active) | – | – | –
11 | Oc1ccc(C2CCN(c3ccnc4ccccc34)CC2)cc1O | inactive | inactive | 14.8 µM (active) | 9.35 µM (active) | – | 18.7 µM (active) | – | – | –
12 | CO[C@@H](C(=O)N1Cc2[nH]nc(NC(=O)c3ccc(N4CCN(C)CC4)cc3)c2C1)c1ccccc1 | inactive | inactive | 23.5 µM (active) | 6.62 µM (active) | – | 4.69 µM (active) | – | – | –
13 | O=C(O)C(O)Cc1ccc(O)c(O)c1 (centres undefined) | inactive | inactive | – | – | 23.5 µM (active) | inactive | – | – | –
